This is an account of results in ChEMBL document CHEMBL1961873, “Compounds: GSK PKIS; Assays: Nanosyn kinase panel” (2012).

The target in test [1] is Protein kinase C gamma type (Homo sapiens) (UniProt P05129). As to conditions: at 1 µM.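 Note: each value is an averaged percent inhibition of the enzyme.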
In test [2] the target is T1, Protein kinase C iota type (Homo sapiens) (UniProt P41743).
T1 sequence (whole entry): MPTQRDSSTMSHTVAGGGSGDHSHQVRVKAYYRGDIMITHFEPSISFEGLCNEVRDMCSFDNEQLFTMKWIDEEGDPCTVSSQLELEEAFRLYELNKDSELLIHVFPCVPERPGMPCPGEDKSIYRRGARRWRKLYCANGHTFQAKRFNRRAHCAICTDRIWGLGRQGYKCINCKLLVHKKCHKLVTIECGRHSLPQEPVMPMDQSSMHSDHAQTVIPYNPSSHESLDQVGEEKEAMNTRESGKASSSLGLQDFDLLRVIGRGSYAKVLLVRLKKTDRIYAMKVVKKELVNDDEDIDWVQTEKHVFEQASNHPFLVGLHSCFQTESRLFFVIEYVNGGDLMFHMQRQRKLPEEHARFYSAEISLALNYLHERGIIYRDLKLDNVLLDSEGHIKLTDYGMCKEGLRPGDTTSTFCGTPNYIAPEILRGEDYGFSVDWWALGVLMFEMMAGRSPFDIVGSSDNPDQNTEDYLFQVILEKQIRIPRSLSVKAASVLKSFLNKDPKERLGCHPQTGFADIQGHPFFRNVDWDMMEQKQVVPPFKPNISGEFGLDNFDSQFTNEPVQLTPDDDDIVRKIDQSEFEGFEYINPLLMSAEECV
To be noted: at 0.1 µM.

The target in test [3] is T1, Protein kinase C iota type (Homo sapiens). As to conditions: at 1 µM.
Test [4] deals with Protein kinase C theta type (Homo sapiens) (UniProt Q04759). As to conditions: at 0.1 µM.
Chain of Protein kinase C theta type (Homo sapiens) (Q04759 whole entry, looked up): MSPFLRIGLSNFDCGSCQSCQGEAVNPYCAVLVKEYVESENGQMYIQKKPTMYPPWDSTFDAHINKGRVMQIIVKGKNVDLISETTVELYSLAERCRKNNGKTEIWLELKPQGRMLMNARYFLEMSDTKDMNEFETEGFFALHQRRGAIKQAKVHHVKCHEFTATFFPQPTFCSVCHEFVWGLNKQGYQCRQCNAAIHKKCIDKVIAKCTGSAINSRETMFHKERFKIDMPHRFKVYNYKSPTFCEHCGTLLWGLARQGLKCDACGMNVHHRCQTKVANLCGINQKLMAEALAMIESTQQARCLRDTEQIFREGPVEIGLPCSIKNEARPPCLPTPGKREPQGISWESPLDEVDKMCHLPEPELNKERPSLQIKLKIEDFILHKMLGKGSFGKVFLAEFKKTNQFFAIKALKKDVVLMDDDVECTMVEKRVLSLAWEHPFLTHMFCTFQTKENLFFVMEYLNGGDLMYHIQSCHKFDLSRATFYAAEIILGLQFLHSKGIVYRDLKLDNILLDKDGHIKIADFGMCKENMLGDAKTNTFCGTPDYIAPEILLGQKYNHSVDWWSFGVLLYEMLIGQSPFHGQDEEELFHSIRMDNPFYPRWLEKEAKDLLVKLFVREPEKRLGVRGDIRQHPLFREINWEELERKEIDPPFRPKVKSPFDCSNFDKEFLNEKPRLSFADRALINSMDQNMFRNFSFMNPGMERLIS
For test [5] the target is unchanged. As to conditions: at 1 µM.
Test [6] addresses Protein kinase C beta type (Homo sapiens) (UniProt P05771). To be noted: at 0.1 µM.
The target is the same in test [7]. To be noted: at 1 µM.
Test [8] has as its target T2, Serine/threonine-protein kinase D1 (Homo sapiens) (UniProt Q15139).
T2 sequence (whole entry): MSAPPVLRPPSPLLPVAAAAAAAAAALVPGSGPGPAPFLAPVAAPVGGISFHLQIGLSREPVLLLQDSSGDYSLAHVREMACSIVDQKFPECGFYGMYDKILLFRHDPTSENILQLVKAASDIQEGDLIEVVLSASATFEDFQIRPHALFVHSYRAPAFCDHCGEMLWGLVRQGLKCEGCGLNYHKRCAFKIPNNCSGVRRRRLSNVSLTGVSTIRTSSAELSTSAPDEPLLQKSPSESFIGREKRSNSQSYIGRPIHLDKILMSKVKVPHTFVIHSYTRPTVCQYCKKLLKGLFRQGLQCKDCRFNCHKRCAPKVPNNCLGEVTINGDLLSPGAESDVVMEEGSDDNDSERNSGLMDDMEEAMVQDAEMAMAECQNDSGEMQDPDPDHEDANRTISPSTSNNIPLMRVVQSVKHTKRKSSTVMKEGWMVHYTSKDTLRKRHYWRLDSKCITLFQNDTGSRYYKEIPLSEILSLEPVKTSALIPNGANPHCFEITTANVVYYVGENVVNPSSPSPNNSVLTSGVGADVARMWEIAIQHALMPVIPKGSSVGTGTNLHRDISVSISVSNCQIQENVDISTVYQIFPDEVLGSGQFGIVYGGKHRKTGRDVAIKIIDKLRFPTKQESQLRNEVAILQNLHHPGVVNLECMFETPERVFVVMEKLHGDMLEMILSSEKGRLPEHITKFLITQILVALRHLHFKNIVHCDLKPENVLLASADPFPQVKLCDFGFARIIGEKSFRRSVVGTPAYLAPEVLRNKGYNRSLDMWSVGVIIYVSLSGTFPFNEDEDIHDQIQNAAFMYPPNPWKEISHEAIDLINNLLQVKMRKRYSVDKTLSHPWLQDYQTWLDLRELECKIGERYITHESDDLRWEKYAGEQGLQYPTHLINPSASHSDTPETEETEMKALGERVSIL
To be noted: at 0.1 µM.

For test [9], the target named is T2, Serine/threonine-protein kinase D1 (Homo sapiens). As to conditions: at 1 µM.
In test [10] the target is T3, Serine/threonine-protein kinase D2 (Homo sapiens) (UniProt Q9BZL6).
T3 sequence (whole entry): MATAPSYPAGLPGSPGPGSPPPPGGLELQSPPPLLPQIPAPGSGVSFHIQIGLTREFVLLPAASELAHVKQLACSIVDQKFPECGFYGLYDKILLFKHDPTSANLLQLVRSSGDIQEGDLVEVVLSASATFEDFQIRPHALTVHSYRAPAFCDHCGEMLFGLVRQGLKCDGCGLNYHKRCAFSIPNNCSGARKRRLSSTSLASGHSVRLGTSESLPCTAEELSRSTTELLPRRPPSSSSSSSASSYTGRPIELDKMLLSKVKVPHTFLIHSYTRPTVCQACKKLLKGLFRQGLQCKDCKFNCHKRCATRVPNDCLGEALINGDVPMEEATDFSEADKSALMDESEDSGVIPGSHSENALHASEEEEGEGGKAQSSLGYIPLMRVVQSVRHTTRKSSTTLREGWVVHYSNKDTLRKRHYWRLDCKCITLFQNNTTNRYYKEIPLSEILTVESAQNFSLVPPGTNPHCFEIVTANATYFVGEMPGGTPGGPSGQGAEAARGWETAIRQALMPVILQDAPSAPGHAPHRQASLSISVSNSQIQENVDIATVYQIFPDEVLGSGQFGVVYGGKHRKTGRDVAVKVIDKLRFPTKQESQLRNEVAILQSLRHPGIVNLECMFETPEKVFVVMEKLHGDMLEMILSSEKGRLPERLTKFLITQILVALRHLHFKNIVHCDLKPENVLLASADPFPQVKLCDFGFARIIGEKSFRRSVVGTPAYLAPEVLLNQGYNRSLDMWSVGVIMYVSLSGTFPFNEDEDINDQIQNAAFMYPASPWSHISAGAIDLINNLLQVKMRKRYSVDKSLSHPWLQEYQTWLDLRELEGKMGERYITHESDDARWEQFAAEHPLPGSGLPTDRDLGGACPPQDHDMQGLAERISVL
To be noted: at 0.1 µM.

For test [11], the target named is T3, Serine/threonine-protein kinase D2 (Homo sapiens). As to conditions: at 1 µM.
The target of test [12] is T4, Serine/threonine-protein kinase D3 (Homo sapiens) (UniProt O94806).
T4 sequence (whole entry): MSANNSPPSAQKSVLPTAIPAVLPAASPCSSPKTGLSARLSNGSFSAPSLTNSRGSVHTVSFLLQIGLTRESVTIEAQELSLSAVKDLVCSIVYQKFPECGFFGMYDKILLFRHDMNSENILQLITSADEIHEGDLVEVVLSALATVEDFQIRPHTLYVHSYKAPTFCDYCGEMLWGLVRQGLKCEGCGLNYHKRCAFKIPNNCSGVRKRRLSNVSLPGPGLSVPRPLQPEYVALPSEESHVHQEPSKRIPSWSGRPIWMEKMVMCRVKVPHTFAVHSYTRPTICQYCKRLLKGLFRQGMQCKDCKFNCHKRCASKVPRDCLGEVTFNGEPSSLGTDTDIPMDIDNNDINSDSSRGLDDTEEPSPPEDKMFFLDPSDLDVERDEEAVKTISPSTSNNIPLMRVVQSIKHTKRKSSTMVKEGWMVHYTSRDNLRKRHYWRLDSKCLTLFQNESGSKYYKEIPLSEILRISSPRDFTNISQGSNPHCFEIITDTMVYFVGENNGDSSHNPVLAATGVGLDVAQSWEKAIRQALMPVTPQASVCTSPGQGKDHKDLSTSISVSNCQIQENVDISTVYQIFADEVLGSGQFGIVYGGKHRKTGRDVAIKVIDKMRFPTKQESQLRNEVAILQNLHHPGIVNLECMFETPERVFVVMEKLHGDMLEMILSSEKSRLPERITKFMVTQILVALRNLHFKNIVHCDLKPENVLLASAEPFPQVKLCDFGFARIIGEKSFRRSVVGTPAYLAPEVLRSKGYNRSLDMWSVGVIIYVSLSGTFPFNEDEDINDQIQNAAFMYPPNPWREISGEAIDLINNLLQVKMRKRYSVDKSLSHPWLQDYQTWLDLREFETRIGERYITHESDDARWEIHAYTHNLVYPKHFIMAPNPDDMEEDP
As to conditions: at 0.1 µM.

Test [13] deals with T4, Serine/threonine-protein kinase D3 (Homo sapiens). To be noted: at 1 µM.
Test [14] concerns the target T5, cGMP-dependent protein kinase 1 (Homo sapiens) (UniProt Q13976).
T5 sequence (whole entry): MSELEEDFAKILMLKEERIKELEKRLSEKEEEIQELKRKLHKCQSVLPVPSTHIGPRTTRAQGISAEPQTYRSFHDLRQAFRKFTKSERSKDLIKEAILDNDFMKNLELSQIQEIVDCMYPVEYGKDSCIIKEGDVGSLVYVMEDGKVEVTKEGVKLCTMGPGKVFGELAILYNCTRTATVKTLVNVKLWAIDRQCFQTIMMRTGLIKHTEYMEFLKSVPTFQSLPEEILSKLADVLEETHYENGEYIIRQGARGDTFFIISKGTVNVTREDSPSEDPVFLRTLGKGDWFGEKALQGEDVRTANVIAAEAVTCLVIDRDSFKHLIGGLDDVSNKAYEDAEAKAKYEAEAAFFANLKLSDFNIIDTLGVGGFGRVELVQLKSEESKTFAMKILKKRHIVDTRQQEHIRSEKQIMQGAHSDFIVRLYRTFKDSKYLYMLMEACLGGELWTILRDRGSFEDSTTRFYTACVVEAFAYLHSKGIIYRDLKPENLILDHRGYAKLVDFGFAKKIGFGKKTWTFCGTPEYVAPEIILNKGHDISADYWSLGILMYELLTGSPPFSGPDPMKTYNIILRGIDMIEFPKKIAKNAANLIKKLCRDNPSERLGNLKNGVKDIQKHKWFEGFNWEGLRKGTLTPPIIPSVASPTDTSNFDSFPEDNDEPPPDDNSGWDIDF
As to conditions: at 0.1 µM.

The target in test [15] is T5, cGMP-dependent protein kinase 1 (Homo sapiens). To be noted: at 1 µM.
The target in test [16] is T6, cGMP-dependent protein kinase 2 (Homo sapiens) (UniProt Q13237).
T6 sequence (whole entry): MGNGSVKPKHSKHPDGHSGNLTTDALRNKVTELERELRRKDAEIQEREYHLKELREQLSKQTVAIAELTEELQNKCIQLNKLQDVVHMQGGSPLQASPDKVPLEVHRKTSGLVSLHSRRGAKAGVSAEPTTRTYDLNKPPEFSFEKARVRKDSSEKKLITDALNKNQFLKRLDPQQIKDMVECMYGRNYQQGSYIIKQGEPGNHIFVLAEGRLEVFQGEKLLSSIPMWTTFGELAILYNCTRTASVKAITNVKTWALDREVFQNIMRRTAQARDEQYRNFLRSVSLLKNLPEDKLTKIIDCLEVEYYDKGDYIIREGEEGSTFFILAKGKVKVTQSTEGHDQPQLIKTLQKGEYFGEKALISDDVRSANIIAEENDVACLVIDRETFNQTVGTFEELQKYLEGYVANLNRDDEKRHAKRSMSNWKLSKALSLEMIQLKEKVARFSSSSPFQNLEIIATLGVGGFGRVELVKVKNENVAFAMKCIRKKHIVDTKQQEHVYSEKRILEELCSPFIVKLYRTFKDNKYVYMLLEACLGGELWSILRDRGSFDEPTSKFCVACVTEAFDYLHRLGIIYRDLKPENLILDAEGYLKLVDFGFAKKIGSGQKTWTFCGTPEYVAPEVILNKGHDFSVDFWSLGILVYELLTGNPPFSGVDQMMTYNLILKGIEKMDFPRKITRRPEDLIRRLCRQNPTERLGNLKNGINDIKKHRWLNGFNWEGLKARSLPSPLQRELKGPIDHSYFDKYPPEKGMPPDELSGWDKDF
As to conditions: at 0.1 µM.

Test [17] has as its target T6, cGMP-dependent protein kinase 2 (Homo sapiens). To be noted: at 1 µM.
Test [18] addresses T7, cAMP-dependent protein kinase catalytic subunit PRKX (Homo sapiens) (UniProt P51817).
T7 sequence (whole entry): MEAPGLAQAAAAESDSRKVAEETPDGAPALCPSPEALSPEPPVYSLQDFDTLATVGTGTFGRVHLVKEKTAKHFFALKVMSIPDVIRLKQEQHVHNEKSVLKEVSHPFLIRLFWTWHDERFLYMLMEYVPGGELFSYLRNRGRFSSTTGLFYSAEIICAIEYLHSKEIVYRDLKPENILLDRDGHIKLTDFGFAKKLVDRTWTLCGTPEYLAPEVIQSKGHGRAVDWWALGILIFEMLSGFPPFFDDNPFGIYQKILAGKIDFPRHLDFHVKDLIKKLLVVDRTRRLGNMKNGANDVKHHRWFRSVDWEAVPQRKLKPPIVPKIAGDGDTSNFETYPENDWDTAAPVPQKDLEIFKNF
To be noted: at 0.1 µM.

Test [19] addresses T7, cAMP-dependent protein kinase catalytic subunit PRKX (Homo sapiens). To be noted: at 1 µM.
Test [20] addresses Rho-associated protein kinase 1 (Homo sapiens) (UniProt Q13464). As to conditions: at 0.1 µM.

Chain of Protein kinase C beta type (Homo sapiens) (P05771 2-671 limits assumed): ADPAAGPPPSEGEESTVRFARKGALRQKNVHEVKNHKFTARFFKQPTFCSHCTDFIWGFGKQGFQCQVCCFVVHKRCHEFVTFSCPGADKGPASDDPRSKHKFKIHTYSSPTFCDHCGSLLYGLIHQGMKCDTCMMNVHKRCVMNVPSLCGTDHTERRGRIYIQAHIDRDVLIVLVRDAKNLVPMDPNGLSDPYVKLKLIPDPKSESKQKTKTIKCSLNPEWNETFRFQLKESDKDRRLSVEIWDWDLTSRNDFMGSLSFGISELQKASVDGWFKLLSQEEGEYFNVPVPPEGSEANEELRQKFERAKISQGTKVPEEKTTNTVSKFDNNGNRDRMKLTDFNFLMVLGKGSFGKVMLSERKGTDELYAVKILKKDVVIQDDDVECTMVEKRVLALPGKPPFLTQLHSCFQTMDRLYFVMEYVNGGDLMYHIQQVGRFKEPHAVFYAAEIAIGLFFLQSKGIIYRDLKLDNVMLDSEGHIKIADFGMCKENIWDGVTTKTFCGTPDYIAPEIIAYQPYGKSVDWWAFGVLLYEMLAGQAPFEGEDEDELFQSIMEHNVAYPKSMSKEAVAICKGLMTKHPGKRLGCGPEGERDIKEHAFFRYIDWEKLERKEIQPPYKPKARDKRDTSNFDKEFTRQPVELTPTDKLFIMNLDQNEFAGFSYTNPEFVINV
Chain of Rho-associated protein kinase 1 (Homo sapiens) (Q13464 2-1354 limits assumed): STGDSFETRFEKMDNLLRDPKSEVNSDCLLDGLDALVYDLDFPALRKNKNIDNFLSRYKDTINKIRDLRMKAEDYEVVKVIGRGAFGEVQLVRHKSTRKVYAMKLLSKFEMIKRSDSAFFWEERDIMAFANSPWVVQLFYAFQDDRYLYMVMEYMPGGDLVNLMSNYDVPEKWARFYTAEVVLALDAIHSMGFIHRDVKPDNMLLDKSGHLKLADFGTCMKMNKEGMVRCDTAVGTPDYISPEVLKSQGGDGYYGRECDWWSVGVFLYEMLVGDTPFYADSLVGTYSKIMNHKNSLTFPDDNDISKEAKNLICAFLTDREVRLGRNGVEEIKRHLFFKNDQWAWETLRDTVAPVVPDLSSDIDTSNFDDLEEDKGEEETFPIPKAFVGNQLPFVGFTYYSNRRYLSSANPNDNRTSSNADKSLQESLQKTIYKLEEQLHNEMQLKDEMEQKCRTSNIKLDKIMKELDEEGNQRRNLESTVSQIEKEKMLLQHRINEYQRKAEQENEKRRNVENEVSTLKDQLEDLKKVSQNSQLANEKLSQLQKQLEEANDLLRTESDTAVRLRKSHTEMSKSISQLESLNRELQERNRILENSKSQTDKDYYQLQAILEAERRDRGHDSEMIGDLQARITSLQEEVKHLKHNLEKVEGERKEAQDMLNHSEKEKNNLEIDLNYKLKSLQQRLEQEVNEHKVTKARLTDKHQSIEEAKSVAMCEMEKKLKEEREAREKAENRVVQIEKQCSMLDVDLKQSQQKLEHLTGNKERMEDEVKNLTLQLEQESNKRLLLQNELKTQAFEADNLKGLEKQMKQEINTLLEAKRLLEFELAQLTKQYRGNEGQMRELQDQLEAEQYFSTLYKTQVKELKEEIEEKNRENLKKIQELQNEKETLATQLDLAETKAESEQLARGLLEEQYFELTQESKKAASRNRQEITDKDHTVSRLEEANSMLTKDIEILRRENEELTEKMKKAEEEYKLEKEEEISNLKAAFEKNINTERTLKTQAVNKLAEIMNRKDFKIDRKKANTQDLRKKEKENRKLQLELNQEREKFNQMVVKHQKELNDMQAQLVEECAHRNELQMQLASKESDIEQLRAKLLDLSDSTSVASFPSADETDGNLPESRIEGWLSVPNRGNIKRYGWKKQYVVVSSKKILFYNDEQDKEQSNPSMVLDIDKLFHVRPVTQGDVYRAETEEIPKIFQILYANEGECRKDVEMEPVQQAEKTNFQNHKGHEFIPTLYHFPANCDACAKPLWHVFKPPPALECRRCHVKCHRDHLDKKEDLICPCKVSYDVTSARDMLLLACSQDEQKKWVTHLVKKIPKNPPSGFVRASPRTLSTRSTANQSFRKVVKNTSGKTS

In the case of `N#Cc1ccc(Oc2nccc(-c3c(-c4ccc(F)cc4)ncn3C3CCNCC3)n2)cc1`, the inhibition in test [1] is 4.11%; in test [2] it was 2.09%; in test [3], 2.63%; in test [4], 2.28%; in test [5] it was 3.89%; in test [6], 0.99%. Also, the inhibition in test [7] came to 3.08%; in test [8], 5.51%; in test [9] it was 8.1%; in test [10] it was 4.63%; in [11], 5.05%; in test [12], 5.58%. In addition, the inhibition was found to be 5.89% in test [13]; 2.79% in test [14]; 2.48% in [15]; 2.19% in test [16]; 2.92% in test [17]; 1.03% in [18]. In addition, the inhibition was found to be 2.01% in [19] and 2.51% in [20].
For the compound `NCc1ccc(-n2c(-c3nonc3N)nc3cnccc32)cc1`, the inhibition came out at 42.1% in test [1]; 4.36% in [2]; 27.5% in test [3]; 17.2% in test [4]; 59.4% in [5]; 7.63% in test [6]. Further, the inhibition came out at 37.7% in [7]; 8.16% in test [8]; 41% in [9]; 8.58% in test [10]; 41.3% in test [11]; 8.56% in [12]. Besides, the inhibition in [13] worked out at 40%; in test [14], 6.05%; in test [15], 26.6%; in test [16] it was 16%; in test [17], 60.2%; in test [18] it was 5.92%. The figures for the inhibition in test [19] and in test [20] were 29.4% and 80.6%, respectively.
